Our source for the inhibition values is PubChem BioAssay AID1903 (Southern Research Specialized Biocontainment Screening …, 2009).

Among all 310,000 compounds or so, about 1,200 (0.39%) were called active. Not all results are given here. Results with a measured potency or affinity are listed apart. Unmarked numbers belong to inactive results. How the calls were made is not given here.

For the assay, the target named is Large T antigen (Simian virus 40) (UniProt P03070). Kind of assay: SV40 large T antigen inhibitors, biochemical (AID 1903). Particulars: SV40 large T antigen ATPase/helicase inhibition assay; at 20 µM; active compounds read high.
Large T antigen (Simian virus 40), sequence (P03070 whole entry, looked up): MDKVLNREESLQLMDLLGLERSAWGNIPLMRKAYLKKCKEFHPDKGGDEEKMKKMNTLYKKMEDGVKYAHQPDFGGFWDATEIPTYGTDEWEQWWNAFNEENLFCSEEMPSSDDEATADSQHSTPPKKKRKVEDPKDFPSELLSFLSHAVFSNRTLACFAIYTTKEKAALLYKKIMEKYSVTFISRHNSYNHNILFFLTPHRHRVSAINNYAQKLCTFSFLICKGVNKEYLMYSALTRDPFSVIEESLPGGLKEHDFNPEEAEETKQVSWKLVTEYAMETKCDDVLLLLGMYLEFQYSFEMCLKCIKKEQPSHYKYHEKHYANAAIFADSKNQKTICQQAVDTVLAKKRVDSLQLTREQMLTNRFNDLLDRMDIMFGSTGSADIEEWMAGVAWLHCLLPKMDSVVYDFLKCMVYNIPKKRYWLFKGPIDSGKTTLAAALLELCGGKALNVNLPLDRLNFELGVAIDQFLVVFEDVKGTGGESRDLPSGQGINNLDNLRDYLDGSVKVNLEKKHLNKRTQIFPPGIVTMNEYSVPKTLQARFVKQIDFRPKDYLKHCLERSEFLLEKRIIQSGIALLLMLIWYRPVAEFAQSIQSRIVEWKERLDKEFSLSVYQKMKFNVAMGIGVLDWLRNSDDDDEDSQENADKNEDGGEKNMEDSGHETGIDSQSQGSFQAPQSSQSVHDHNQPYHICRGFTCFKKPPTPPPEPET
For `CCOC(=O)c1[nH]c2ccc(OC)cc2c1N=CN(C)C`, the inhibition is 16.9%.
For `CCn1nnnc1SCC(=O)Nc1cccc(NC(C)=O)c1`, the inhibition is 0.63%.
As for `Cc1ccc2nccc(C(=O)N3CCCC(Nc4ccc(F)cc4)C3)c2c1` (stereo unspecified), the inhibition was 14%.
As for `Cc1ccc(-c2noc(C3CCCN(C(=O)c4ccccc4Br)C3)n2)o1` (stereo unspecified), the inhibition was 15.6%.
Take `O=C(Nc1ccccc1)C1CC(=O)N(Cc2ccccc2)C1` (stereo unspecified): the inhibition was 27.5%.
Consider `CC(=O)Nc1ccc(NC(=O)C2CC(=O)N(Cc3ccccc3)C2)cc1` (stereo unspecified), for which the inhibition is 27.7%.
With `COc1ccc2nc(N3C(=O)CC(Cc4cc(C)cc(C)c4)C3=O)sc2c1` (stereo unspecified), the inhibition was -1.29%.
To `COc1ccc(OCc2cc(C(=O)NC3CCOCC3)no2)c2ccccc12` belongs 12%; to `O=C1c2ccccc2C(=O)N1Cc1ccco1`, 4.84%; to `O=C1C2C(C(=O)N1Cc1ccco1)C1C=CC2C12CC2` (stereo unspecified), -1.46%.
Under `O=C1CC(=O)N(Cc2cccs2)C(=O)N1` stands 22.2%; under `COC(=O)C1=C(C)N(Cc2ccco2)C(=O)C1`, 23.9%; under `COc1ccc(S(=O)(=O)N2CCCC(C(=O)N3CCOCC3)C2)cc1OC` (stereo unspecified), 7.49%.
In the case of `CN(C)c1ccc(C(=O)N2CCN(c3cc(C(F)(F)F)nc4ccccc34)CC2)cc1`, the inhibition is 16.5%.
To `Cc1ccc(Cc2c(C)nc3nc(SCC(=O)NCCCN4CCCC4)nn3c2C)cc1` belongs 9.31%; to `O=C1C(=O)N(Cc2cccnc2)C(c2ccc(Br)cc2)/C1=C(\O)c1ccc2c(c1)OCCO2` (stereo unspecified), 8.89%; to `O=C1/C(=C/c2cccs2)NC(=S)N1C1CC1`, 9.13%.
`CN(C)c1ncc(/C=C2/C(=O)NC(=S)N(C3CCCCC3)C2=O)cn1`: the inhibition was 10.9%.
Take `CN(C)c1ccc(/C=C/c2ccncc2)cc1`: the inhibition was 25.2%.
Turning to `CN(C)c1ccc(/C=C/c2cc[n+](C)cc2)cc1`, the inhibition is 7.41%.
Consider `Cn1c(CCc2nc3ccccc3[nH]2)n[nH]c1=S`, for which the inhibition is 9.76%.
Take `CC(=O)NC1(c2ccccc2)CCN(C(=O)N2CCOCC2)CC1`: the inhibition is 4.59%.
Take `Cc1c(NS(=O)(=O)c2ccccc2F)c(=O)n(-c2ccccc2)n1C`: the inhibition was 3.58%.
Under `O=C(Nc1ccc2c(c1)CCC2)c1cccc(OC(F)F)c1` stands 15.1%; under `CC(=O)Nc1ccc(NC(=O)CS(=O)(=O)c2cn(CC(=O)N3CCC(C)CC3)c3ccccc23)cc1`, 21.1%.
Regarding `NC(=S)N/N=C/c1coc2c(ccc3ccccc32)c1=O`, the inhibition is 10.7%.
Regarding `O=Cc1coc2ccc3ccccc3c2c1=O`, the inhibition is 12.7%.
With `CC(C)Cn1c(=O)c2c(nc3n2CC(C)CN3Cc2ccccc2)n(C)c1=O` (stereo unspecified), the inhibition was 9.7%.
Consider `Cc1cc(C)n(-c2nc3ccccc3c(=O)n2OCC(=O)Nc2c(C)cccc2C)n1`, for which the inhibition is 1.06%.
Under `O=C1c2cccnc2C(=O)N1Cc1ccc(S(=O)(=O)N2CCN(c3ccccc3)CC2)cc1` stands -3.05%; under `CCc1ccccc1NC(=O)C1CCCN(c2ncnc3onc(-c4ccc(F)cc4)c23)C1` (stereo unspecified), 4.3%.
As to `COc1ccc(NC2CCCN(Cc3cccc4cnccc34)C2)cc1` (stereo unspecified), the inhibition was 30.9%.
Regarding `COc1ccc(NC2CCCN(C(=O)CCc3ccncc3)C2)cc1OC` (stereo unspecified), the inhibition was 35.9%.
`COc1cc(/C=C2\SC(c3ccccc3)=NC2=O)cc(Cl)c1O`: the inhibition was 33.2%.
To `COc1ccc(Br)cc1/C=C/C(=O)NC(=S)Nc1ccc(Cl)c(C(=O)O)c1` belongs 25.5%; to `CC(=O)Nc1ccc2oc(-c3cc(F)c(F)cc3Cl)nc2c1`, 0.785%; to `Cc1ccc2c(c1)NC(=O)C(CC(=O)O)O2` (stereo unspecified), 3.98%.
Under `CCOC(=O)/C=C1\Nc2ccccc2OC1=O` stands 28.2%.
To `CCCN(CCC)S(=O)(=O)c1ccc(NC(=O)C2CCCO2)cc1` (stereo unspecified) belongs 3.88%; to `N/C(COc1ccc(C(=O)O)cc1)=N\O`, 0.11%; to `OCCNc1c2ccccc2nc2ccccc12`, 12.6%.
For the molecule `COc1ccc(CCNc2c3ccccc3nc3ccccc23)cc1OC`, the inhibition was 11.5%.
With `CCN(CC)CCN1C(=O)C(O)=C(C(=O)c2cc3ccccc3o2)C1c1cccnc1` (stereo unspecified), the inhibition is 2.07%.
With `CCN(CC)CCN1C(=O)C(O)=C(C(=O)c2sc(C)nc2C)C1c1cccnc1` (stereo unspecified), the inhibition was 2.43%.
Consider `O=C(O)CC(NS(=O)(=O)c1cccc2nsnc12)c1ccc(F)cc1` (stereo unspecified), for which the inhibition was 0.56%.
Consider `O=c1[nH]n(-c2ccccc2)c(=O)c2ccccc12`, for which the inhibition was 3.85%.
For the molecule `O=c1c2ccccc2c2ccccc2c(=O)n1-c1ccccc1`, the inhibition is 4.04%.
Under `COc1cccc(C(=O)Nc2cc(OC)ccc2NC(=O)c2ccco2)c1` stands 17.6%; under `Nc1ccc2c(c1)C(=O)C(=O)c1ccccc1-2`, 15.6%.
Under `NCCN=C1NS(=O)(=O)c2ccccc21` stands 7.44%.
As for `CC(=O)Nc1ccc(S(=O)(=O)Nc2nc3ccccc3nc2Nc2ccc(S(N)(=O)=O)cc2)cc1`, the inhibition was 6.12%.
To `COc1ccc(Nc2nc3ccccc3nc2NS(=O)(=O)c2ccc(NC(C)=O)cc2)cc1` belongs 12.8%.
Regarding `CC(=O)Nc1ccc(Nc2nc3ccccc3nc2NS(=O)(=O)c2ccccc2)cc1`, the inhibition was 23.5%.
To `CC(=O)Nc1ccc(S(=O)(=O)Nc2nc3ccccc3nc2Nc2ccccc2)cc1` belongs 1.54%.
Regarding `Cn1c(=O)c(C(=O)c2ccc(S(C)(=O)=O)c(Cl)c2Cl)c(O)c2ccccc21`, the inhibition is 17%.
In the case of `Cn1cc(C(=O)NCCO)c(=O)c2ccccc21`, the inhibition is -1.83%.
`O=C(CSc1nnc(-c2ccccc2)n1CC1CCCO1)N1CCCC1` (stereo unspecified): the inhibition was 12.8%.
`Cc1nnc2ccc(-c3cccc(NS(=O)(=O)c4ccccc4Cl)c3)nn12`: the inhibition is 10.3%.
With `CSc1ccccc1N=Cc1nc(-c2ccccc2)oc1O`, the inhibition was 8.02%.
Under `Cc1cccc(NCC(=O)c2c(N)n(C)c(=O)n(C)c2=O)c1C` stands 4.72%; under `COC(=O)CN1C(c2cccc(Cl)c2)=Nc2ccc(Cl)cc2C1c1ccccc1` (stereo unspecified), 7.04%.
In the case of `COc1cccc(/C=N/n2c(-c3cc(C)[nH]n3)n[nH]c2=S)c1OC`, the inhibition is 26.8%.
In the case of `COc1cc(/C=N/n2c(C3CCCCC3)n[nH]c2=S)ccc1O`, the inhibition was 21%.
Consider `COc1cccc(/C=N/n2c(SC)nnc2-c2ccccc2)c1O`, for which the inhibition is 26.3%.
Under `COc1ccc(/C=N/n2c(-c3n[nH]c4c3CCC4)n[nH]c2=S)cc1OC` stands 23.9%; under `COc1cc(/C=N/n2c(-c3cc(C)[nH]n3)n[nH]c2=S)cc(OC)c1O`, 24.5%; under `COc1cc(/C=N/n2c(C3CCCCC3)n[nH]c2=S)cc(OC)c1O`, 10.8%.
As to `COc1ccc(CCNC(=O)CN(C)S(=O)(=O)c2ccc(Br)s2)cc1OC`, the inhibition was -4.17%.
As to `Cc1c(Cc2ccccc2)c(=O)oc2c(C)c(OCc3nn[nH]n3)ccc12`, the inhibition is 11.2%.
For the molecule `CCN1CCc2c(OCC(=O)Nc3ccc4c(c3)OCCO4)cccc2C1=O`, the inhibition is 1.06%.
Under `Cc1cc(C)c(S(=O)(=O)c2ccc(Cl)cc2)c(=O)[nH]1` stands 7.48%; under `CCOc1ccc(-c2[nH]nc3c2C(c2ccc4c(c2)OCO4)C(C#N)=C(N)O3)cc1OC` (stereo unspecified), 17%.
To `O=C(CN(c1ccccc1Cl)S(=O)(=O)c1ccccc1)N/N=C/c1ccccc1C(=O)O` belongs 9.75%; to `CC(=O)N1CCN(CC(=O)Nc2sccc2C#N)CC1`, 4.43%.
To `CCOc1ccccc1NC(=O)C1CC2CCCC(C1)C2=O` (stereo unspecified) belongs 14.6%; to `CCc1ccccc1NC(=O)Cn1c(=O)n(-c2ccc(CC(=O)NCC3CCCO3)cc2)c(=O)c2ccccc21` (stereo unspecified), 23.2%.
For the molecule `CN(C)Cc1c(O)ccc2c(=O)c(-c3ccc(Cl)cc3)coc12`, the inhibition was 2.49%.
In the case of `O=c1cc(-c2ccc([N+](=O)[O-])cc2)c2ccc(O)cc2o1`, the inhibition was 9.32%.
Consider `COc1ccc(-n2cnnc2SCCC#N)cc1`, for which the inhibition was 2.92%.
Regarding `COc1cc(CNCCCN2CCOCC2)ccc1OCC(=O)NC(C)(C)C`, the inhibition was -1.04%.
Under `COc1cc(CNC(C)(C)C)ccc1OCC(=O)NC(C)(C)C` stands 12.2%.
As for `COc1cc(CNCCN2CCOCC2)ccc1OCC(=O)NC(C)(C)C`, the inhibition is 3.18%.
Under `COc1cc(CNc2ccc(N3CCOCC3)c(C(=O)O)c2)ccc1OCC(N)=O` stands 14%; under `CCOc1cc(CNc2ccc3c(c2)OCCO3)cc(Br)c1OCC(N)=O`, 32.4%; under `CCOc1cc(CNc2ccc(N3CCCCC3)cc2)cc(Br)c1OCC(=O)NC(C)(C)C`, 19.5%.
As for `O=C(c1cc2ccccc2o1)n1nnc2ccccc21`, the inhibition is 3.13%.
Turning to `CC(C)(C)NS(=O)(=O)c1cc(C(=O)Nc2sccc2C#N)ccc1Cl`, the inhibition was 8.52%.
On to `COc1cc(NC(=O)C2CCCN(S(=O)(=O)c3ccc4c(c3)oc(=O)n4C)C2)cc(OC)c1` (stereo unspecified), for which the inhibition was 1.24%.
As for `O=C(O)CSCC(=O)N1CCN(c2nc3cc(Cl)ccc3s2)CC1`, the inhibition is 8.15%.
Consider `C=CCNC(=O)c1ccccc1NS(=O)(=O)c1ccccc1`, for which the inhibition was 4.06%.
Turning to `CCN(CC)CCNC(=O)c1cn(-c2ccccc2)nc1-c1cccs1`, the inhibition is 12.7%.
In the case of `c1ccc(-c2nc(-c3ccco3)cs2)nc1`, the inhibition was 23.7%.
In the case of `c1coc(-c2nc3ccccc3nc2-c2ccco2)c1`, the inhibition was 50.2%.
For `c1coc(-c2nnc(-c3ccco3)nn2)c1`, the inhibition is 63.8%.
Regarding `Nc1nc(-c2ccc(-n3nncc3-c3ccco3)cc2)cs1`, the inhibition is 13.1%.
For `Oc1ccccc1-c1csc(-c2ccccc2)n1`, the inhibition is 6.78%.
Turning to `COc1ccc(-c2csc(C)n2)cc1Br`, the inhibition is 10.3%.
As for `Cc1nc(-c2ccccc2)cs1`, the inhibition was 12.6%.
As for `COc1ccc(-c2csc(C)n2)cc1OC`, the inhibition is 2.09%.
Turning to `COc1ccc(-c2csc(-c3ccc(O)cc3)n2)cc1`, the inhibition was 21%.
With `COc1ccc(-c2csc(C)n2)cc1`, the inhibition is 13.6%.

Broadly, the inhibition is the relative decrease from the control value, in per cent.
